Reference: PubChem BioAssay AID631 (The Scripps Research Institute Molecular Screening Center, 2007)
In all, about 200,000 compounds went through this assay and about 810 (0.41%) were called active. This is one part of a sample in which actives are shown more often than they occur. A number with no mark means an inactive call. Rule as the data show it: active = activation above about 19%; inactive = the rest.

target: Peroxisome proliferator-activated receptor gamma (Homo sapiens) (UniProt P37231); experiment: PPARgamma agonists recruiting SRC-1 coactivator, primary screen, biochemical (AID 631); conditions: PPARgamma-SRC-1 coactivator recruitment biochemical assay; at 8 µM; hits give high values;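 also: 0% = DMSO and 100% = reference agonist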
Sequence (P37231 whole entry, looked up): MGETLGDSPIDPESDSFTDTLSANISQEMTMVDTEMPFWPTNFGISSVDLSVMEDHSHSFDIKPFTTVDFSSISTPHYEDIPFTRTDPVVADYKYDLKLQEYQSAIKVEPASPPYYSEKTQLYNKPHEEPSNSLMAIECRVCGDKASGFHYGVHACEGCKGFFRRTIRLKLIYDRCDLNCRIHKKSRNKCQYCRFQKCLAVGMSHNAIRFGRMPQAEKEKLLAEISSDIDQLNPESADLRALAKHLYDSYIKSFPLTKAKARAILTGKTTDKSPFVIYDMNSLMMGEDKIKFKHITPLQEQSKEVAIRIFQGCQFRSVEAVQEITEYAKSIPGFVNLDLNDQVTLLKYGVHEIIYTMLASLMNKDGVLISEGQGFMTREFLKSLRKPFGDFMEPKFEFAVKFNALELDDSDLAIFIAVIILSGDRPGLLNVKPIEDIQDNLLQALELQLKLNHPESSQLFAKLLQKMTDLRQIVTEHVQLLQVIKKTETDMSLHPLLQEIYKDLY

Compound	activation
Cc1ccc2c(c1)C1CN(C)CCC1N2C(=O)Cn1nnc(-c2ccccc2F)n1 (stereo not given)	3.5%
CC(=O)NC(=O)NC(C)Cc1ccccc1 (stereo not given)	6.2%
CSC1=NP(=S)(SC)N(C)c2nc3n(c21)CCC3 (stereo not given)	65.3% (active)
COc1cccc(-c2nc3ccc(N4CCN(C)CC4)cc3[nH]2)c1	3.8%
OCC#CC[N+]1(CC#Cc2ccccc2)CCCC1	4.2%
